Mot1-301 SUMO: inhibitors of SUMOylation pathway: yeast Mot1-301 growth rescue; AID 2716; 320,000 tested, 1% active; growth rescue, % at 18.8 µM; S. cerevisiae Mot1-301 growth rescue, ATP luminescence, 38.5C; percent above DMSO median, 100 means doubled;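 active = every valid replicate shows activation above 250% relative to neutral control wells; inactive = the rest, any valid replicate at or below 250%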
SKN-1 inh: C. elegans SKN-1 inhibition; C. elegans VP596 Pgst-4::GFP/RFP ratio, acrylamide-induced, 24 h; inhibition, % at 21.8 µM; 360,000 tested, 0.49% active; AID 624304;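 active = interference check ratio from 0.5 to 1.5 plus GFP to RFP signal ratio inhibition reaching or exceeding a fixed threshold, cut at about 30% in these data, passing the limit was not always enough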
HGIII-sPLA2 inh: Inhibits HGIII-sPLA2 liposome hydrolysis, primary screen; Q9NZ20; QFRET BODIPY PC-A2 liposome hydrolysis, fluorescence; inhibition, % at 12.2 µM; 370,000 tested, 0.56% active; AID 743126;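 active = inhibition above mean plus 3 SD of compounds lying within the high and low control bounds, cut at about 19% in these data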
Target sequence (Q9NZ20 whole entry, looked up): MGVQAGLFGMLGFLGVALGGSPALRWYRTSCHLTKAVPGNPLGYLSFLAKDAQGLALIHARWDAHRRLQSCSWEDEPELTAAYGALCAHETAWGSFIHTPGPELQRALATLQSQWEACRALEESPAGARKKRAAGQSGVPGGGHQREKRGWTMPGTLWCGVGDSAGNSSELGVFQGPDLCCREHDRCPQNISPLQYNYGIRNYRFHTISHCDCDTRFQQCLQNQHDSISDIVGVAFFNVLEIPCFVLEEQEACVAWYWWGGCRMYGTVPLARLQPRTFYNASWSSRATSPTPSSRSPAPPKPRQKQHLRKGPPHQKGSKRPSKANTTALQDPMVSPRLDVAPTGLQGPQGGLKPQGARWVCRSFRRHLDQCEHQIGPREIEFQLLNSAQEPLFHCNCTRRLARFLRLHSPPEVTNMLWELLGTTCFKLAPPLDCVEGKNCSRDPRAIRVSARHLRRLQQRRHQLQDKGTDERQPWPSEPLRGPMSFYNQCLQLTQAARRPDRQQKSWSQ
Efflux pump inh: antifungal efflux pump inhibition, Nile Red retention | S. cerevisiae Candida pump triplex | inhibition, % at 10 µM | 330,000 tested, 0.44% active | AID 485275;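 active = plate passing quality check with inhibition over a set limit, or well fluorescence over plate mean plus 4 SD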;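 also: Nile Red retained in pooled yeast measured as flow cytometry median fluorescence; higher means more Nile Red kept so more efflux inhibition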
Each line names hits and unclear results; the compound was inactive in the other large screens. Only some compounds are listed: those with a hit (about 2.2% of all), similar ones and a draw of the others.

Cc1ccc([C@@H]2CC=C(C(=O)O)[C@H](c3cccc(F)c3)N2S(=O)(=O)c2ccccc2C)cc1	Mot1-301 SUMO 280
COc1ccc2c(c1)Cc1sc(NC(=O)c3ccccc3)nc1-2	SKN-1 inh 42
CCOC(=O)c1sc(NC(=O)C2CC(=O)N(c3ccc(OCC)cc3)C2)nc1C (centres undefined)	none
CCc1ccc(C(=O)CCC(=O)Nc2cccc(S(=O)(=O)N3CCCCC3)c2)cc1	none (no result: Mot1-301 SUMO, Efflux pump inh)
Cn1c2ccccc2c2cc(C(=O)OCC(=O)N3CC(=O)Nc4ccccc43)sc21	SKN-1 inh 46
CC(C)c1ccccc1NC(=S)NC(=O)C1CCCCC1	none
CC(C)CCNc1ncnc2c1nnn2Cc1ccccc1	none
CC(=O)c1ccc(Nc2nc(C(N)Cc3ccc(Cl)cc3)cs2)cc1 (centres undefined)	none (no result: Mot1-301 SUMO, Efflux pump inh)
COC(=O)c1sc2ccccc2c1NC(=O)c1ccc(S(=O)(=O)N2CC(C)CC(C)C2)cc1 (centres undefined)	none
C(/C=C/c1ccco1)=N/N1CCN(c2ccccc2)CC1	SKN-1 inh 59
O=C1/C(=C/C=C/c2ccco2)SC(=S)N1c1ccc(O)cc1	none
COc1ccc(NS(=O)(=O)c2ccc3c(c2)N(C(C)=O)CC(C)S3)c(OC)c1 (centres undefined)	none
CC(C)(C)C1CCC2(CC1)NC(=S)N(c1ccccc1)N2 (centres undefined)	Mot1-301 SUMO 302
c1ccc(-c2csc(-c3ccncc3)n2)cc1	SKN-1 inh 70
N#C/C(=N\Nc1cccc2ccccc12)c1nnc2n1CCCCC2	Mot1-301 SUMO active
CCC(=O)N1CCN(c2nc3ccc(Br)cc3s2)CC1	SKN-1 inh 43
Cc1ccc(S(=O)(=O)N(C)c2ccc(OCC(=O)Nc3cc(C(=O)O)ccc3Cl)cc2)cc1	none (no result: Mot1-301 SUMO, SKN-1 inh, Efflux pump inh)
COc1ccccc1NC(=O)CSc1nnc(-c2ccncc2)o1	SKN-1 inh 40
CCCn1c(SCC(=O)Nc2ccc(OCC)cc2)nnc1C(C)C	Mot1-301 SUMO 344
CCCNc1nc2c(c(=O)[nH]c(=O)n2C)n1CCOc1ccccc1	none
N#Cc1ccc(CN2CCN(C(=O)c3cc(C4CC4)nn3-c3ccccc3)CC2)cc1	SKN-1 inh 38
Cc1cc(C)nc(N2C(=O)CC(C(C)c3ccccc3)C2=O)n1 (centres undefined)	SKN-1 inh 37
COCCN(Cc1ccc(C)cc1)C(=O)[C@@H](Cc1ccccc1)NC(=O)[C@H]1O[C@@H](n2ccc(=O)[nH]c2=O)[C@H](O)[C@@H]1O	none (no result: Mot1-301 SUMO, SKN-1 inh, Efflux pump inh)
Cc1ccc(O)c(-c2cc(-c3cccc(F)c3)n[nH]2)c1	SKN-1 inh 37
Cc1cc(C)cc(NC(=O)OC2CC3CC2[C@H]2CCCCN2[C@H]3Cc2ccccc2)c1 (some centres undefined)	none (no result: Mot1-301 SUMO, SKN-1 inh, Efflux pump inh)
CN(CC(=O)NCc1ccc(F)cc1)S(=O)(=O)c1cccc2nsnc12	none
CCCCN1C(=O)C(CC(=O)NC2CCCC2)CC(C(=O)N(C(C)C)C(C)C)=C1C (centres undefined)	none (no result: Mot1-301 SUMO, Efflux pump inh)
O=C(Nc1ccccc1C(=O)OCC(=O)N1CCc2ccccc2C1)c1ccco1	Mot1-301 SUMO 356
O=C(CNc1ccc(Br)cc1)c1ccccc1	SKN-1 inh 36
CC1CCCCN1Cc1c(O)ccc2c(=O)c(-c3nc4ccccc4s3)c(N)oc12 (centres undefined)	SKN-1 inh 81
O=C(NCC(c1cccs1)N1CCOCC1)c1ccc([N+](=O)[O-])cc1 (centres undefined)	none
O=C(CCc1nnc2ccc(NCc3ccco3)nn12)N1CCN(c2ccc(F)cc2)CC1	none
O=C(/C=C/Nc1ccccc1F)c1cccs1	SKN-1 inh 85
Cc1ccc2nc(Nc3nc(CSc4nnnn4-c4ccccc4)cc(=O)[nH]3)nc(C)c2c1	SKN-1 inh 35
c1ccc(-c2csc(Nc3ccccn3)n2)cc1	SKN-1 inh 67
COC(=O)C1CCN(C(=O)CSc2nnc(-c3ccncc3)o2)CC1	Mot1-301 SUMO 312
O=C(O)c1ccc2c(c1)[C@@H]1C=CC[C@@H]1[C@H](c1ccccn1)N2	SKN-1 inh 44
O=C(N[C@H](Cc1ccccc1)C(=O)NCCCc1ccccc1)[C@H]1O[C@@H](n2ccc(=O)[nH]c2=O)[C@H](O)[C@@H]1O	none (no result: Mot1-301 SUMO, SKN-1 inh, Efflux pump inh)
C=CCNc1nc(-c2ccc([N+](=O)[O-])cc2)cs1	SKN-1 inh 51
CC(C)C(NC(=O)/C=C/c1ccc(F)cc1)C(C)C	Mot1-301 SUMO 288
O=C(NCCOc1ccc(F)cc1)C1CCC(=O)N(Cc2ccc(Cl)cc2)C1 (centres undefined)	none (no result: Mot1-301 SUMO, Efflux pump inh)
CC1(C)C[C@H](O)[C@@]23C[C@@H](OC2=O)[C@]2(C)C(=CCC4[C@@]5(C)CC[C@H](O)C(C)(C)C5CC[C@]42C)[C@@H]3C1 (some centres undefined)	none (no result: SKN-1 inh, HGIII-sPLA2 inh)
NC(=O)c1sc(=S)n2c1[nH]c(=O)c1sccc12	Mot1-301 SUMO 730
CCOC(=O)c1c(N)sc2c1CCSC2	SKN-1 inh 37
Nc1[nH]c(C(=O)c2ccc(Br)cc2)c(-c2ccccc2)c1C(=O)NCCc1c[nH]c2ccccc12	none (no result: Mot1-301 SUMO, SKN-1 inh, Efflux pump inh)
CS(=O)(=O)N1CCN(c2ccc(NC(=O)CSc3ccc(Cl)cc3)cc2)CC1	none
Cc1ccc(-n2c(N)c(C#N)c(-c3ccc(Cl)cc3)c(C#N)c2=O)cc1	none
O=C(CSc1nnc(-c2cccs2)n1Cc1ccco1)Nc1ccc(Oc2ccccc2)cc1	none (no result: Mot1-301 SUMO, SKN-1 inh, Efflux pump inh)
Cc1ccc(-c2cc(C(=O)NN=C/C=C/c3ccco3)[nH]n2)cc1C	none (no result: Mot1-301 SUMO, SKN-1 inh, Efflux pump inh)
CC(C)c1ccc(NCCC(=O)c2ccc(Br)cc2)cc1	Mot1-301 SUMO 324
O=C(NC1CC1)c1cc(-c2ccc(Br)cc2)nc2ccccc12	SKN-1 inh 36
COc1ccc2ccccc2c1/C=N/NC(=S)Nc1cc(S(=O)(=O)N2CCOCC2)ccc1N1CCOCC1	none
CC(=O)SC(C[N+](=O)[O-])c1cn(C(C)=O)c2ccccc12 (centres undefined)	Mot1-301 SUMO 404
CCCCCC(=O)NCC(C)NC(=O)CCCCC (centres undefined)	Mot1-301 SUMO 486
COc1ccc(C2=NS(=O)(=O)N(C)C(C(=O)N3CCOCC3)=C2)cc1OC	none
N/C(=N\OC(=O)COc1ccc(Cl)cc1Cl)c1ccncc1	SKN-1 inh 48 (no result: Mot1-301 SUMO, Efflux pump inh)
Cc1ccc(S(=O)(=O)N2C[C@H]3[C@H]4C(=O)N(c5ccccc5)C(=O)[C@H]4CC(=O)[C@H]3[C@@H]2c2cccc3ccccc23)cc1	SKN-1 inh 36 (no result: Mot1-301 SUMO, Efflux pump inh)
Cc1cc(NC(=O)CSc2nnc(CNC(=O)c3ccccc3)o2)no1	none
Brc1ccsc1-c1csc(-c2ccncc2)n1	SKN-1 inh 40
N/C(=N\OC(=O)COc1ccc(Cl)cc1Br)c1cccnc1	none
Cc1ccc(NC(=S)NNC(=O)c2ccc(N3CCOCC3)c([N+](=O)[O-])c2)cc1Cl	none
COc1ccc(C(O)CNc2ccc(C)cc2)cc1 (centres undefined)	SKN-1 inh 36

Screening results: PubChem, several laboratories
